MCF10A rerep: DNA re-replication induction in MCF 10a cells | Potency, µM (highest dose often 46.1 µM), most hits filed as activators | MCF 10A DNA re-replication, Hoechst nuclear intensity, 48 h | hit rate 2.9% among 350,000; also: nearly all actives have a fitted effect of over 50% in size
SW480 rerep: inducers of DNA re-replication in SW480 colon cancer cells; SW480 DNA re-replication, Hoechst DNA content imaging, 48 h; Potency, µM (doses to about 46.1 µM), hits mostly activators; hit rate 1.8% among 340,000; also: nearly all actives have a fitted effect of over 55% in size
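First, 250 cells per well were seeded. Next, compound or vehicle (23 nL) was pinned in, plates sat 48 hr at 37 C. Finally Hoechst was added for 40 min before fluorescence scanning.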
HT1080-NT tox: kills 2HG-producing HT-1080-NT fibrosarcoma cells; AID 686970; hit rate 1.6% among 360,000; HT-1080-NT fibrosarcoma viability, CellTiter-Glo ATP luminescence, 48 h; Potency, µM (highest dose often 46.1 µM), hits mostly cytotoxic;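 also: NT is the 2HG producing partner of a matched IDH1 knockdown line; nearly all actives have a fitted effect of over 55% in size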
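HT-1080-NT; 750 cells/well; 5% FBS RPMI; 48 h compound, 37 degrees C; CellTiter-Glo luminescence; curve fitting and curve-class assignment.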
KB-V1 cytotox: kills drug-selected multidrug resistant KB-V1 cells; KB-V1 MDR cells viability, CellTiter-Glo, 72 h; Potency, µM (doses to about 46.1 µM), actives largely listed as cytotoxic; hit rate 3.4% among 400,000; also: nearly all actives have a fitted effect of over 60% in size
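Readout: CellTiter-Glo luminescence, 10 min after addition. Cells: KB-V1 MDR subline, 72 h at 37 degrees C with compound. Analysis: corrected, normalized data fitted to concentration-effect curves.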
HT1080 IDH1KD tx: kills HT-1080 cells with IDH1 knockdown; HT-1080 IDH1 knockdown viability, ATP luminescence, 48 h; Potency, µM (highest dose often 46.1 µM), hits mostly cytotoxic; hit rate 2% among 360,000; AID 686971
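Assay cells: HT-1080 with IDH1 knockdown, 750 per well, RPMI/5% FBS. Exposure: 48 h at 37 °C following 2 h pre-incubation. Read: CellTiter-Glo luminescence; fitted concentration-response, curve class assigned.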
KB-3-1 tox: KB-3-1 parental cell cytotoxicity; Potency, µM (titrated, usually from 46.1 µM), actives largely listed as cytotoxic; hit rate 1.4% among 400,000; KB-3-1 viability, CellTiter-Glo ATP luminescence, 72 h; also: nearly all actives have a fitted effect of over 60% in size
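Parental KB-3-1 viability, qHTS format: 72 h compound exposure, 37 °C; CellTiter-Glo; media-only wells and DMSO plates as controls; concentration-effect fits on corrected data.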
Hits are given with their value. Compounds with a hit are over-represented: about 7.9% of the library has one in this group of screens. Calls follow the shape of the dose curve; as a rule, active = well fitted curve in the direction sought with a large enough effect; inconclusive = small, poorly fitted or top-dose-only effect, or another doubt; inactive = no such curve, though single readings can be large; an effect the other way counts as inactive or inconclusive.

CN1C(=O)c2ccccc2Sc2ccc(NC(=O)N3CCN(c4cccc(Cl)c4)CC3)cc21 was read as KB-V1 cytotox inactive and KB-3-1 tox inactive.
Screening O=C(COC(=O)c1ccc(O)cc1O)NC12CC3CC(CC(C3)C1)C2 returned MCF10A rerep inactive, SW480 rerep inactive, HT1080-NT tox inactive, KB-V1 cytotox inactive, HT1080 IDH1KD tx inactive and KB-3-1 tox inactive.
`COc1ccccc1N1CCN(C(=O)c2ccc3[nH]c(C)c(C)c3c2)CC1` gave MCF10A rerep inconclusive, SW480 rerep 2.3µM, HT1080-NT tox 1.5µM, KB-V1 cytotox 4.6µM, HT1080 IDH1KD tx 1.3µM and KB-3-1 tox 1.6µM.
For O=S(=O)(NCC(Nc1ccc(Cl)cc1)c1ccccc1)c1ccc(Cl)cc1 (stereo not given) the results were MCF10A rerep 3.3µM, SW480 rerep inconclusive, HT1080-NT tox inactive, KB-V1 cytotox inconclusive, HT1080 IDH1KD tx inconclusive and KB-3-1 tox inconclusive.
`Cc1nnc(NC(=O)c2nc(S(=O)(=O)Cc3ccccc3C)ncc2Cl)s1` gave MCF10A rerep 2.6µM, SW480 rerep inconclusive, HT1080-NT tox 18µM, KB-V1 cytotox inconclusive, HT1080 IDH1KD tx inconclusive and KB-3-1 tox inconclusive.
For COc1ccc2nc(N)sc2c1 the results were MCF10A rerep inactive, SW480 rerep inactive, HT1080-NT tox inactive, KB-V1 cytotox inactive, HT1080 IDH1KD tx inactive and KB-3-1 tox inconclusive.
COc1cc(-c2cc3nc(NCc4cccc(Cl)c4)ccn3n2)cc(OC)c1OC was read as HT1080-NT tox 16µM, KB-V1 cytotox inconclusive, HT1080 IDH1KD tx 9.2µM and KB-3-1 tox inconclusive.
CC(C)(C)OC(=O)N1CCC(c2c(C(=O)NCCN3CCc4ccccc4C3)cnn2-c2ccc(F)cc2F)CC1 was read as KB-V1 cytotox inactive and KB-3-1 tox inactive.
`CC(=O)Nc1ccc(OC2=NS(=O)(=O)c3ccccc32)cc1` gave KB-V1 cytotox inactive and KB-3-1 tox inactive.
`NC(=O)c1cccc(-c2ccnc3c2CC(C(=O)Nc2cccc(Oc4ccccc4)c2)O3)c1` (stereo not given) gave HT1080-NT tox inconclusive, KB-V1 cytotox inconclusive, HT1080 IDH1KD tx 23µM and KB-3-1 tox inactive.
COc1ccc(OC)c2[nH]c(=O)c(CCNC(=O)c3ccc(S(=O)(=O)N4CCCC4)cc3)cc12 was read as MCF10A rerep inconclusive, SW480 rerep inactive, HT1080-NT tox inactive, KB-V1 cytotox 18µM, HT1080 IDH1KD tx inactive and KB-3-1 tox inactive.
`O=C(O)c1ccc(/C=C2\SC(=S)N(Nc3ccccc3)C2=O)cc1` gave MCF10A rerep inactive, SW480 rerep inactive, HT1080-NT tox inconclusive, KB-V1 cytotox inactive, HT1080 IDH1KD tx 4.6µM and KB-3-1 tox inactive.
For CC(C)(C)c1ccc(SC2=C[C@@]3(O)CC[C@@H](O)[C@@](Sc4ccc(C(C)(C)C)cc4)(C2=O)[C@H]3O)cc1 the results were HT1080-NT tox 16.4µM, KB-V1 cytotox 13µM, HT1080 IDH1KD tx 14.6µM and KB-3-1 tox inconclusive.
COc1ccc2oc(C(=O)C3CC3)c(N)c2c1 was read as MCF10A rerep inactive, SW480 rerep inactive, HT1080-NT tox inactive, KB-V1 cytotox inactive, HT1080 IDH1KD tx inactive and KB-3-1 tox inactive.
`CCN1CCN(c2ccc(NC(=O)COc3ccccc3Cl)cc2)CC1` gave MCF10A rerep inconclusive, SW480 rerep inactive, HT1080-NT tox inactive, KB-V1 cytotox inactive, HT1080 IDH1KD tx inactive and KB-3-1 tox inactive.
Cc1ccc(N(CC(=O)Nc2ccc(Br)cc2)S(=O)(=O)c2cccs2)cc1 was read as KB-V1 cytotox inactive and KB-3-1 tox inactive.
Screening N#CCCN(C(=O)CCl)c1cccc(Cl)c1 returned MCF10A rerep inconclusive, SW480 rerep 2.6µM, HT1080-NT tox inconclusive, KB-V1 cytotox inconclusive, HT1080 IDH1KD tx 23µM and KB-3-1 tox 21µM.
Screening O=C(CCC1N=C2c3ccccc3N=C(SCc3cccc(F)c3)N2C1=O)NCc1ccc(F)cc1 (stereo not given) returned KB-V1 cytotox inactive and KB-3-1 tox inactive.
`O=C(CCNC(=O)C1CCN(S(=O)(=O)c2ccc(F)cc2)CC1)NCc1ccccn1` gave HT1080-NT tox inactive, KB-V1 cytotox inactive, HT1080 IDH1KD tx inactive and KB-3-1 tox inactive.
For CCn1c(=O)cc(SCC(=O)Nc2ccc3c(c2)OCCO3)c2ccccc21 the results were MCF10A rerep inactive, SW480 rerep inactive, HT1080-NT tox inactive, KB-V1 cytotox 16.4µM, HT1080 IDH1KD tx inactive and KB-3-1 tox inactive.
Screening COc1ccc(C)cc1NC(=O)c1cc(S(=O)(=O)N2CCN(c3cccc(C)c3C)CC2)ccc1F returned KB-V1 cytotox inactive and KB-3-1 tox inactive.
Screening CCOc1ccc(CNC(=O)Cn2nc(C)c3sc4ccccc4c3c2=O)cc1 returned KB-V1 cytotox inactive and KB-3-1 tox inactive.
`CC1CCCN(c2nc3ccccc3nc2C(C#N)S(=O)(=O)c2cccs2)C1` (stereo not given) gave MCF10A rerep inconclusive, SW480 rerep inactive, HT1080-NT tox inactive, KB-V1 cytotox inconclusive, HT1080 IDH1KD tx inconclusive and KB-3-1 tox inactive.
CCOc1ccc2nc(NC(=O)c3cccc(-c4cc5ccccc5oc4=O)c3)sc2c1 was read as MCF10A rerep inconclusive, SW480 rerep 16µM, HT1080-NT tox 13µM, KB-V1 cytotox inconclusive, HT1080 IDH1KD tx 16µM and KB-3-1 tox inactive.
Screening CC(=O)NC1C(=O)N(CCc2ccccc2)c2ccc(Br)cc21 (stereo not given) returned MCF10A rerep inactive, SW480 rerep inactive, HT1080-NT tox inactive, KB-V1 cytotox 5.8µM, HT1080 IDH1KD tx inactive and KB-3-1 tox inactive.
`CCc1ccc2c(c1)NC(c1cccnc1)=NC(c1ccc(C(C)(C)C)cc1)=N2` gave KB-V1 cytotox inconclusive and KB-3-1 tox inactive.
`O=C(COC(=O)CNC(=O)C1CCCCC1)Nc1ccccc1` gave MCF10A rerep inactive, SW480 rerep inactive, HT1080-NT tox inconclusive, KB-V1 cytotox inactive, HT1080 IDH1KD tx inactive and KB-3-1 tox inactive.
CS(=O)(=O)N(CC(=O)N1CCN(Cc2ccc3c(c2)OCO3)CC1)C1CCCCC1 was read as MCF10A rerep inactive, SW480 rerep inactive, HT1080-NT tox inactive, KB-V1 cytotox 21µM, HT1080 IDH1KD tx inactive and KB-3-1 tox inactive.
Nc1c(C(=O)Nc2ccccc2F)sc2nc(-c3cccnc3)ccc12 was read as MCF10A rerep inactive, SW480 rerep inconclusive, HT1080-NT tox inconclusive, KB-V1 cytotox inactive, HT1080 IDH1KD tx 13µM and KB-3-1 tox inactive.
